# From PubChem BioAssay AID651593 (National Center for Advancing Translational Sciences (NCATS), 2012)
# Where “and” joins values, the source holds several entries; their conditions need not be identical. Equal values may be shown once. About 860 (78%) of roughly 1,100 compounds were called active. Inconclusive results (about 19%) are left out. So high a share suggests a set chosen from earlier hits. The list shows a part of the results. A number with no mark means an inactive call. Calls come from the whole dose curve; as a rule, active = well fitted activation curve with a large enough effect; inconclusive = small, poorly fitted or top-dose-only effect; inactive = flat fitted curve, though single readings scatter.
# Experiment: qHTS of Nrf2 Activators: Hit Validation in Primary Assay; note: nearly all actives have a fitted effect of over 70% in size; for activation: 0% is about no effect
# Conditions: Nrf2/ARE reporter cell assay; Potency: activation; series mostly up to 46.1 µM; activation: at the top concentration
# Procedure, shortened: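 Luminescence from Steady-Glo lysis reagent, read after 30 min, reported ARE-luciferase activity in AREc32_fluc stable cells. Compounds were tested at several concentrations, incubated 24 h at 37 °C with 5% CO2 following overnight seeding.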
# Potency is the fitted concentration of half-maximal effect.
Compound,Potency,activation [%]
Cc1ccc(C)c(NC(=O)COC(=O)c2cc(=O)c3ccccc3o2)c1,20.6 µM (active),
Cc1ccnc(SCC(=O)c2ccc(Br)cc2)c1C#N,2.31 µM (active),
C/C(=N\NC(=O)c1c[nH]c2ccccc12)c1ccco1,3.66 µM (active),
Cc1cc(NC(=O)C2CCCC2)nc2c1c(=O)oc1ccccc12,2.31 µM (active),
CCOC(=O)c1sc(NC(=O)c2ccccc2F)c(C(N)=O)c1C,2.31 µM (active),
Cc1ccc2[nH]c(=O)c3cc(C(=O)N(C)Cc4ccco4)sc3c2c1,11.6 µM (active),
O=C(N/N=C/c1ccc(Br)s1)c1cccs1,2.91 µM (active),
N#Cc1sc2nc(-c3ccccc3)cc(C(F)(F)F)c2c1N,2.59 µM (active),
O=C(CN1CC(=O)Oc2ccccc21)OCC(=O)c1ccc(F)cc1,18.4 µM (active),
Brc1cc2c(cc1/C=N/Nc1nc3ccccc3s1)OCO2,2.31 µM (active),
O=C(Nc1ccc(F)cc1)c1cc2ccccc2o1,3.66 µM (active),
O=C(CC(=O)c1ccccn1)c1ccccc1,3.66 µM (active),
N#C/C(=C\c1ccccc1[N+](=O)[O-])c1nc(C2CC2)cs1,11.6 µM (active),
Cc1nc(NC(=O)c2ccc(Br)o2)ccc1Br,9.2 µM (active),
Brc1cc(Cc2nnc(-c3ccccc3)o2)c(Br)s1,8.2 µM (active),
COC(=O)c1sccc1NC(=O)c1cc(C)on1,16.4 µM (active),
Cc1cccc(NC(=O)Nc2ccc(Br)cc2)n1,8.2 µM (active),
Clc1ccc(Br)cc1-c1nc(-c2ccncc2)no1,4.61 µM (active),
CCOc1cc(/C=C/c2ccc3cccc([N+](=O)[O-])c3n2)cc(Cl)c1O,0.517 µM (active),
Brc1ccccc1C1N=C(c2ccccc2)NO1 (stereo unspecified),5.8 µM (active),
CCn1c(=O)c([N+](=O)[O-])c(NCc2ccco2)c2ccccc21,5.8 µM (active),
COc1cc2c(cc1NC(=O)c1cccc(F)c1)CCCC2,2.59 µM (active),
COc1cccc(C(=O)Nc2cc(C)c3c(=O)oc4ccccc4c3n2)c1,2.06 µM (active),
N#C/C(=C(/O)c1ccco1)c1nc2ccccc2s1,1.64 µM (active) and 2.06 µM (active),
COc1cc(OC)cc(C(=O)O/N=C(\N)c2cccc(C)c2)c1,,21.2
CCOC(=O)CCn1c(=O)c2cccn2c2cccnc21,18.4 µM (active),

Compound,Potency,activation [%]
CNC(=O)c1ccsc1NC(=O)c1ccc(Cl)s1,7.31 µM (active),
Cc1ccc(NC(=O)/C=C/c2ccc([N+](=O)[O-])s2)cc1,2.31 µM (active),
COC(=O)C1=C(C)NC(=O)/C1=C\c1ccco1,3.66 µM (active),
O=[N+]([O-])c1cccc2ccc(/C=C/c3cccc(Br)c3)nc12,1.84 µM (active),
Brc1ccc(-c2csc(N/N=C/c3ccco3)n2)cc1,2.91 µM (active),
C1=C(c2ccc(-c3ccccc3)cc2)Nc2ncnn2C1c1ccco1 (stereo unspecified),6.51 µM (active),
O=C(N/N=C\C=C\c1ccco1)c1cc(-c2ccc3ccccc3c2)n[nH]1,8.2 µM (active),
Clc1ccccc1NN=Cc1ccccn1,5.8 µM (active),
CN(Cc1ccccc1)C(=O)c1ccc([N+](=O)[O-])o1,16.4 µM (active),
c1ccc(-c2noc(-c3cccc4ccccc34)n2)cc1,2.31 µM (active),
COc1ccc(Cl)cc1NC(=O)CCS(=O)(=O)c1cccc2nonc12,16.4 µM (active),
Cc1ccc(C)c(/C=N/Nc2ccccn2)c1,6.51 µM (active),
Cn1ccsc1=NC(=O)c1ccc([N+](=O)[O-])o1,5.17 µM (active),
CSc1nc2sc3c(c2c(=O)n1C)CCC(C)C3 (stereo unspecified),18.4 µM (active),
O=C(NC1CCCCC1)N(c1ccccc1)c1nnc(-c2cccc([N+](=O)[O-])c2)s1,7.31 µM (active),
O=C(NC(=S)Nc1cccc2cccnc12)c1cccs1,2.91 µM (active),
O=C1N/C(=N\N=C\c2ccco2)SC1Cc1ccccc1[N+](=O)[O-] (stereo unspecified),2.06 µM (active),
O=C(Nc1ncc2c(n1)CC(c1ccco1)CC2=O)c1ccc(Cl)cc1 (stereo unspecified),9.2 µM (active),
CCN1CCN(c2sc(S(C)(=O)=O)nc2S(=O)(=O)c2ccc(Cl)cc2)CC1,14.6 µM (active),
COc1cc(/C=C/c2ccc3cccc(O)c3n2)cc(OC)c1OC,,25.9
Cc1ccc(C)c(-c2nnc(NC(=O)c3ccc([N+](=O)[O-])o3)o2)c1,2.91 µM (active),
Cc1ccc(S(=O)(=O)c2nc(S(C)(=O)=O)sc2N2CCC(O)CC2)cc1,9.2 µM (active),
O=C(Nc1cccnc1)C1(F)C(F)(F)C(F)(F)C(F)(F)C(F)(F)C1(F)F,14.6 µM (active),
Cc1cc(Cl)cc2sc(NC(=O)c3ccco3)nc12,16.4 µM (active),
O=C1C2C3C=CC(C4CC34)C2C(=O)N1/N=C/c1ccc([N+](=O)[O-])o1 (stereo unspecified),3.66 µM (active),
O=C(NC(=S)Nc1nc(-c2ccccc2)cs1)c1cccs1,3.66 µM (active),

Compound,Potency,activation [%]
c1cncc(-c2nc(NCc3ccco3)c3ccccc3n2)c1,5.17 µM (active),
COC(=O)c1sccc1NC(=O)c1cccc(F)c1,18.4 µM (active),
CCn1c(=NC(=O)c2ccco2)sc2cccc(F)c21,1.3 µM (active),
c1ccc2c(c1)nnn2-c1ncnc2sccc12,13 µM (active),
Cc1cc(N2CCOCC2)n2nc(-c3cccc(F)c3)cc2n1,1.46 µM (active),
O=C(/C=C/c1ccco1)NC(=S)Nc1nc(-c2ccc(Cl)cc2)cs1,,13.6
Cc1sc2ncnc(NCc3ccco3)c2c1C,3.66 µM (active),
Cc1ccc(-n2nc3c([n+]2[O-])CCc2c-3no[n+]2[O-])cc1,0.291 µM (active),
O=[N+]([O-])c1ccccc1/C=C/C=N/n1c(-c2ccco2)n[nH]c1=S,11.6 µM (active),
COc1ccc([N+](=O)[O-])cc1NC(=O)c1ccco1,5.17 µM (active),
Cc1ccc(/C=C/C(=O)Nc2ccc([N+](=O)[O-])c(NC(=O)/C=C/c3ccc(C)o3)c2)o1,8.2 µM (active),
CC(=O)c1sc(Nc2ccccc2)nc1C,18.4 µM (active),
Nc1c(C(=O)c2ccc(Br)s2)oc2ccccc12,5.17 µM (active),
CCOC(=O)c1ccsc1NC(=O)CCS(=O)(=O)c1ccccc1,18.4 µM (active),
C/C(=N\NC(=O)c1cccc(Br)c1)c1ccccn1,4.61 µM (active),
O=C1CC(c2ccco2)CC(O)=C1C=Nc1cc(Cl)ccc1O (stereo unspecified),4.61 µM (active),
Nc1ccc(S(=O)(=O)Nc2nccc(/C=C/c3cccc(Br)c3)n2)cc1,3.26 µM (active),
O=C1NC(=Nc2ccccc2)S/C1=C\C=C\c1ccco1,2.31 µM (active),
O=C1Nc2ccccc2/C1=C/c1ccccc1Cl,2.31 µM (active),
c1ccc(-c2nnc(-c3ccccc3)o2)cc1,6.51 µM (active),
Cc1csc(NC(=S)NC(=O)c2ccccc2)n1,11.6 µM (active),
Nc1c(Cl)cc(N=Nc2ccccc2)cc1Cl,2.59 µM (active),
Cc1cccc(NC(=O)C2CC(=O)N/C(=N/N=C/c3ccco3)S2)c1 (stereo unspecified),2.06 µM (active),
Oc1c(-c2cc(-c3ccco3)[nH]n2)ccc2ccccc12,2.31 µM (active),
COC(=O)C(=C/C=C/c1ccco1)C(=O)OC,9.2 µM (active),
COc1ccc(Cl)cc1-c1nc(-c2ccncc2)no1,4.61 µM (active),

Compound,Potency,activation [%]
COC(=O)c1ccc2nc(-c3ccc(F)cc3)c(CC3CCCCC3)n2c1,9.2 µM (active),
Cc1cccc2cc3c(nc12)-c1ccccc1C3=O,10.3 µM (active),
Oc1ccc(Br)cc1-c1cc(-c2ccco2)[nH]n1,3.66 µM (active),
COC(=O)c1ccccc1NC(=O)c1cccs1,14.6 µM (active),
Cc1cc(C(=O)Nc2cc(Br)ccc2O)on1,13 µM (active),
Cc1ccc(S(=O)(=O)c2nc(S(C)(=O)=O)sc2N2CCCCC2C)cc1 (stereo unspecified),2.06 µM (active),
O=C(N/N=C/c1ccsc1)c1ccc2ccccc2n1,16.4 µM (active),
O=c1cc(/C=C/c2ccccc2)oc2ccccc12,2.31 µM (active),
S=c1[nH]nc(COc2ccccc2)n1/N=C/C(Cl)=C/c1ccccc1,4.61 µM (active),
CNS(=O)(=O)c1ccc2nc(NC(=O)/C=C/c3ccco3)sc2c1,1.84 µM (active),
COc1ccccc1C=Cc1ccnc2ccccc12,2.06 µM (active),
O=C(Nc1ccc2ccccc2c1)c1ccc(Br)o1,2.91 µM (active),
Cn1c(NCC2CCCCC2)nc2cc(-c3ccsc3)sc2c1=O,2.31 µM (active),
CNC(=O)C1CCN(S(=O)(=O)c2c(C)noc2/C=C/c2ccccc2F)CC1,9.2 µM (active),
O=C1COc2ccc(C(=O)COC(=O)/C=C/c3ccco3)cc2N1,2.06 µM (active),
COc1ccc(C(C#N)=C2C=CC(=NO)C=C2)cc1,1.3 µM (active),
COC(=O)[C@@]1(Sc2ccc(C)cc2)CC(=O)N(C(=O)/C=C/c2ccccc2)[C@@H]1c1ccccc1,3.66 µM (active),
N=c1oc2ccccc2cc1-c1nc(-c2ccccc2)cs1,3.66 µM (active),
O=C(COC(=O)/C=C/c1ccco1)Nc1ccc(F)cc1Cl,5.8 µM (active),
COc1cc(NC(=S)Nc2ccccn2)c(OC)cc1Cl,5.17 µM (active),
O=C(c1ccco1)c1cc2c(ccc3ccccc32)oc1=O,9.2 µM (active),
O=C(NCCc1ccccn1)c1c(-c2ccsc2)sc2ccccc12,2.31 µM (active),
[O-][n+]1onc2c1CCc1c-2nn(-c2ccccc2Cl)[n+]1[O-],0.92 µM (active),
